Data taken from PubChem BioAssay (NCATS).
Results filed as inconclusive are left out. A number with no mark means an inactive call. The source made the active and inactive calls. Calls come from the whole dose curve; as a rule, active = well fitted curve in either direction with a large enough effect (not every such curve was filed as active); inconclusive = small, poorly fitted or top-dose-only effect, or another doubt; inactive = flat fitted curve, though single readings scatter.

assay: AP1 Signaling Pathway (AID 357); conditions: ME-180 AP-1-bla reporter, EGF-induced, beta-lactamase ratio, 5 h; at 17.2 µM (top of the series) unless noted
Procedure, shortened: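 ME-180 cells with beta-lactamase reporter under AP-1 response element, stimulated with EC50 EGF; compounds tested in titration series, 5 h at 37 °C. CCF4 substrate added 2.5 h at room temperature; 460/530 nm emission ratio gave %activity and AC50.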
% is set by controls: 0 for no effect and ±100 for the full control effect.

Structure (SMILES) | activity change, negative = inhibition
Cc1cc(=O)[nH]c(COc2ccccc2)n1 | 3.59%
CC1(C)CC(N(Cc2ccco2)C(=O)Cc2ccccc2)CCO1 (stereo not given) | -1.99%
COc1ccc(OC)c(N=C(C)C2=C(O)COC2=O)c1 | -4.74%
CCOC(=O)c1cc2c(=O)n3cccc(C)c3nc2n(Cc2cccnc2)c1=N | 13.7%
Cc1ccc(N2C(=O)C3ON(c4ccccc4)C(c4ccncc4)C3C2=O)cc1 (stereo not given) | 5.13%
CCSc1nc(N)c2c3c(sc2n1)CCC3 | -12.5%
Cc1ccc(N2C(=O)C3ON(c4ccccc4)C(c4ccncc4)C3C2=O)c(C)c1 (stereo not given) | 4.43%
COc1ccc(/C(O)=C2/C(=O)C(=O)N(c3ncccn3)C2c2ccc(OC)c(OC)c2)cc1 (stereo not given) | 10.2%
CCOC(=O)CC(C#N)c1cn(C)c2ccccc12 (stereo not given) | 8.21%
COC(=O)CC1SC(=O)NC1=O (stereo not given) | 6.96%
Cn1c(=O)c2c(nc(NCc3ccc4c(c3)OCO4)n2Cc2ccc(F)cc2)n(C)c1=O | -26%
COc1cc(OC)cc(C(=O)N2CCC(N3CCN(c4ccccc4)CC3)CC2)c1 | 5.25%
C=CCn1c(-c2ccccc2)n[nH]c1=S | 6.97%
Cc1nnc(N2CCOCC2)c2ccccc12 | 5.51%
CCOC(=O)c1c(C)n(C)c2ccc(OC)c(NC(=O)CN3CCSCC3)c12 | -2.27%
Cc1nnc2n(-c3ccccc3)c(=O)c3c4c(sc3n12)COC(C(C)C)C4 (stereo not given) | -3.43%
CN1CCc2c(c3c(n2C)CCN(C)[C@@H]3c2cccnc2)[C@H]1c1cccnc1 | 5.56%
C/C(=N\O)c1c(C)c2ccccc2n1C | 2.06%
N/C(=N\c1nc2ccccc2o1)NC(=O)c1ccccc1NC(=O)c1ccccc1 | 14.1%
COc1ccc(C=NCCC2(O)CC(C)N(C)CC2C)cc1 (stereo not given) | -0.876%

Structure (SMILES) | activity change, negative = inhibition
CO[C@H]1C[C@@H]2CC[C@@H](C)[C@@](O)(O2)C(=O)C(=O)N2CCCC[C@H]2C(=O)O[C@H]([C@H](C)C[C@@H]2CC[C@@H](O)[C@H](OC)C2)CC(=O)[C@H](C)C=C(C)[C@@H](O)[C@@H](OC)C(=O)[C@H](C)C[C@H](C)C=CC=CC=C1C | 6.13%
COc1ccc(C2C=C(c3ccc(Cl)cc3)Nc3nc(NC(C)=O)nn32)cc1 (stereo not given) | -15.6%
O=C1C(=O)N(Cc2cccnc2)C(c2ccccn2)/C1=C(/O)c1ccc(F)cc1 (stereo not given) | 10.7%
CCN(CC)c1nc(C)c2c(c1C#N)CC(C)(C)OC2 | -7.83%
COc1cccc(N2CCN(c3ncnc4c3[nH]c3ccc(F)cc34)CC2C)c1 (stereo not given) | -121% (active)
COc1cc(N2CCCC2)c(OC)cc1/C=c1/sc2nc3ccccc3n2c1=O | -3.35%
COc1ccc(/C=N/n2cncn2)cc1COc1ccc(NC(C)=O)cc1 | -1.63%
C=CCc1cccc(/C=N/n2cnnc2)c1O | -1.43%
Cc1cc(/C=N/n2cnnc2)c(C)n1-c1ccc2c(c1)OCO2 | 9.26%
Cc1c(OCc2ccccc2)c(=O)ccn1Cc1ccccc1 | -8.27%
COc1ccc(N2CC(=O)N(c3ccc(OC)c(OC)c3)CC2=O)cc1OC | 22.8%
COC(=O)c1ccc(C2/C(=C(\O)c3cccc(OC)c3)C(=O)C(=O)N2CCCN2CCOCC2)cc1 (stereo not given) | 3.85%
CC/C(=N\O)c1ccc(OC)c(OC)c1 | 4.83%
Cc1nnc(C)n1/N=C/c1cccn1C | 4.24%
Cc1cc(C)n(CC2CC(=O)N(c3cc(Cl)cc(Cl)c3)C2=O)n1 (stereo not given) | -15.1%
COC(=O)c1n[nH]c2ccccc12 | 9.29%
Cn1c(=NCC(O)COc2ccccc2)sc2ccccc21 (stereo not given) | -7.25%
CCC1(C)Cc2c(sc3[nH]c(=O)[nH]c(=O)c23)CS1 (stereo not given) | 6.31%
COC(=O)C(NC(=O)c1ccccc1)(Nc1nc(C)cs1)C(F)(F)F (stereo not given) | 20%
Cc1ccc2cc(CNC(C)(C)C)c(=O)[nH]c2c1 | 2.11%

assay: NFAT Signaling Pathway (AID 444); conditions: Jurkat NFAT-bla M1, carbachol, beta-lactamase ratio, 5 h; at 17.2 µM (top of the series) unless noted;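 note: carbachol stimulus at about its EC50 of 1 µM final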
Procedure, shortened: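 Read-out: CCF4 FRET ratio (460 nm/530 nm) after 1 h RT dye loading, used for %activity and AC50 from titration series. Cells: Jurkat NFAT-β-lactamase/M1 line, treated with compound plus 1 uM carbachol for 5 h, 37 °C.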

Structure (SMILES) | activity change, negative = inhibition
Cc1cc(=O)[nH]c(COc2ccccc2)n1 | -7.86%
CC1(C)CC(N(Cc2ccco2)C(=O)Cc2ccccc2)CCO1 (stereo not given) | -3.12%
COc1ccc(OC)c(N=C(C)C2=C(O)COC2=O)c1 | 0.486%
CCOC(=O)c1cc2c(=O)n3cccc(C)c3nc2n(Cc2cccnc2)c1=N | -26.5%
Cc1ccc(N2C(=O)C3ON(c4ccccc4)C(c4ccncc4)C3C2=O)cc1 (stereo not given) | 9.45%
CCSc1nc(N)c2c3c(sc2n1)CCC3 | -2.96%
Cc1ccc(N2C(=O)C3ON(c4ccccc4)C(c4ccncc4)C3C2=O)c(C)c1 (stereo not given) | 26.3%
COc1ccc(/C(O)=C2/C(=O)C(=O)N(c3ncccn3)C2c2ccc(OC)c(OC)c2)cc1 (stereo not given) | -0.912%
CCOC(=O)CC(C#N)c1cn(C)c2ccccc12 (stereo not given) | -8.09%
COC(=O)CC1SC(=O)NC1=O (stereo not given) | 5.58%
Cn1c(=O)c2c(nc(NCc3ccc4c(c3)OCO4)n2Cc2ccc(F)cc2)n(C)c1=O | -10.4%
COc1cc(OC)cc(C(=O)N2CCC(N3CCN(c4ccccc4)CC3)CC2)c1 | -4.18%
C=CCn1c(-c2ccccc2)n[nH]c1=S | -4.63%
Cc1nnc(N2CCOCC2)c2ccccc12 | 6.76%
CCOC(=O)c1c(C)n(C)c2ccc(OC)c(NC(=O)CN3CCSCC3)c12 | -0.789%
Cc1nnc2n(-c3ccccc3)c(=O)c3c4c(sc3n12)COC(C(C)C)C4 (stereo not given) | -28.2%
CN1CCc2c(c3c(n2C)CCN(C)[C@@H]3c2cccnc2)[C@H]1c1cccnc1 | 8.24%
C/C(=N\O)c1c(C)c2ccccc2n1C | -14.1%
N/C(=N\c1nc2ccccc2o1)NC(=O)c1ccccc1NC(=O)c1ccccc1 | -14.2%
COc1ccc(C=NCCC2(O)CC(C)N(C)CC2C)cc1 (stereo not given) | 9.42%

Structure (SMILES) | activity change, negative = inhibition
CO[C@H]1C[C@@H]2CC[C@@H](C)[C@@](O)(O2)C(=O)C(=O)N2CCCC[C@H]2C(=O)O[C@H]([C@H](C)C[C@@H]2CC[C@@H](O)[C@H](OC)C2)CC(=O)[C@H](C)C=C(C)[C@@H](O)[C@@H](OC)C(=O)[C@H](C)C[C@H](C)C=CC=CC=C1C | 24.7%
COc1ccc(C2C=C(c3ccc(Cl)cc3)Nc3nc(NC(C)=O)nn32)cc1 (stereo not given) | -13.4%
O=C1C(=O)N(Cc2cccnc2)C(c2ccccn2)/C1=C(/O)c1ccc(F)cc1 (stereo not given) | 3.79%
CCN(CC)c1nc(C)c2c(c1C#N)CC(C)(C)OC2 | -24.4%
COc1cccc(N2CCN(c3ncnc4c3[nH]c3ccc(F)cc34)CC2C)c1 (stereo not given) | -137% (active)
COc1cc(N2CCCC2)c(OC)cc1/C=c1/sc2nc3ccccc3n2c1=O | -23%
COc1ccc(/C=N/n2cncn2)cc1COc1ccc(NC(C)=O)cc1 | 2.89%
C=CCc1cccc(/C=N/n2cnnc2)c1O | -2.18%
Cc1cc(/C=N/n2cnnc2)c(C)n1-c1ccc2c(c1)OCO2 | -13%
Cc1c(OCc2ccccc2)c(=O)ccn1Cc1ccccc1 | -0.234%
COc1ccc(N2CC(=O)N(c3ccc(OC)c(OC)c3)CC2=O)cc1OC | 5.84%
COC(=O)c1ccc(C2/C(=C(\O)c3cccc(OC)c3)C(=O)C(=O)N2CCCN2CCOCC2)cc1 (stereo not given) | -2.61%
CC/C(=N\O)c1ccc(OC)c(OC)c1 | 2.19%
Cc1nnc(C)n1/N=C/c1cccn1C | 13.1%
Cc1cc(C)n(CC2CC(=O)N(c3cc(Cl)cc(Cl)c3)C2=O)n1 (stereo not given) | -7.21%
COC(=O)c1n[nH]c2ccccc12 | 15.6%
Cn1c(=NCC(O)COc2ccccc2)sc2ccccc21 (stereo not given) | -13.4%
CCC1(C)Cc2c(sc3[nH]c(=O)[nH]c(=O)c23)CS1 (stereo not given) | 6.7%
COC(=O)C(NC(=O)c1ccccc1)(Nc1nc(C)cs1)C(F)(F)F (stereo not given) | 6.46%
Cc1ccc2cc(CNC(C)(C)C)c(=O)[nH]c2c1 | -5.21%
